CHRM1 antagonist: human M1 muscarinic receptor antagonists, primary screen, CHO-K1 cells, Fluo-8 calcium fluorescence, 1536-well; Muscarinic acetylcholine receptor M1 (Homo sapiens), P11229; CHO-K1 hM1, ACh EC80 antagonist; inhibition, % at 3 µM; hit rate 1.3% among 360,000; AID 588852, 2011;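 active = percent inhibition above its own plate's cutoff, namely the mean of that plate's compound wells plus 3 SD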;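 note: peak over basal fluorescence ratio during 140 s after agonist addition; 0% = ACh EC80 plus DMSO and 100% = DMSO alone without agonist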
Target sequence (P11229 whole entry, looked up): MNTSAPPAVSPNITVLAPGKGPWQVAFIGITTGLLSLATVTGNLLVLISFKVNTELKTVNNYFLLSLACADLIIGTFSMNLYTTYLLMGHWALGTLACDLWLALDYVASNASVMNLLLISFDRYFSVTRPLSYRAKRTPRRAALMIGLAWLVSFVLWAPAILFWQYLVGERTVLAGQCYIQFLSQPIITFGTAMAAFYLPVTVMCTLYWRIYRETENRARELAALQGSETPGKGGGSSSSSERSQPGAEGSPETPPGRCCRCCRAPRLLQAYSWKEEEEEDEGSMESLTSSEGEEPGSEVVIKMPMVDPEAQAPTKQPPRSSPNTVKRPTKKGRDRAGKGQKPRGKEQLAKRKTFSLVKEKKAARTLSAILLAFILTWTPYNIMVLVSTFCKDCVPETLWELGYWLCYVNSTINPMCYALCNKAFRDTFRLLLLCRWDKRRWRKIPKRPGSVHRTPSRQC
M1 PAM parental: nonselective calcium activators in parental CHO-K1 cells, primary screen, counter-screen for M1 PAM project, cell-based, Fluo-8 calcium fluorescence, full deck, 1536-well; ATP EC20; 0% at ATP EC20, 100% at ATP max; activation, % at 3 µM; hit rate 0.02% among 360,000; AID 602247, 2012;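 active = activation above the run cutoff, the mean activation of all test compounds plus 3 SD, cut at about 40% in these data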;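 note: peak over basal fluorescence ratio in a 140 s read after ATP addition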
CHO-K1 Ca ag: counter-screen for M1 agonists: effect in parental CHO-K1 cells | Fluo-8 calcium fluorescence; scaled to maximal ATP response, vehicle zero | activation, % at 3 µM | hit rate 0.48% among 360,000 | AID 602248, 2012; in the data active = activation above about 15%;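 note: untransfected CHO-K1 host cells lacking M1 receptor as counterscreen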
CHO-K1 Ca antag: nonselective inhibitor or artifact in parental CHO-K1 cells; AID 602250; inhibition, % at 3 µM; hit rate 0.6% among 360,000; ATP-induced calcium, Fluo-8 fluorescence;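 active = inhibition above a per-plate cutoff, the plate's mean sample inhibition plus 3 SD, cut at about 24% in these data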;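 note: 0% = DMSO plus EC80 ATP and 100% = DMSO alone without ATP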
CHRM1 agonist: human M1 muscarinic receptor agonists, primary screen, Fluo-8 calcium fluorescence, CHO-K1 cells, HTS. Muscarinic acetylcholine receptor M1 (Homo sapiens), P11229. CHO-K1 hM1, agonist mode; 0% DMSO, 100% acetylcholine EC100. activation, % at 3 µM. hit rate 0.33% among 360,000. AID 588814, 2011;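 active = activation above the run's mean compound activation plus 3 SD, cut at about 16% in these data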;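 note: peak over basal fluorescence ratio within a 140 s kinetic read after compound addition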
M1 PAM: human M1 muscarinic receptor positive allosteric modulators, primary screen, CHO-K1 cells, Fluo-8 calcium fluorescence, 1536-well; CHO-K1 hM1, ACh EC20; 0% = ACh EC20, 100% = maximal ACh; activation, % at 3 µM; hit rate 0.088% among 360,000; AID 588819, 2011; in the data active = activation above about 19%, passing the limit was not always enough
* marks the source's active call; other numbers are inactive results. Most compounds without a hit are left out; they make up all but 2.4% or so of the library.

Screening COc1ccccc1N1CCN(Cc2cn[nH]c2-c2ccc(F)cc2)CC1 returned CHRM1 antagonist -19, M1 PAM parental 27, CHO-K1 Ca ag 19*, CHO-K1 Ca antag -32, CHRM1 agonist 44* and M1 PAM 16.
O=[N+]([O-])c1cccc(COc2ccc(CN3CCCCC3)cc2)c1 was read as CHRM1 antagonist 87*, M1 PAM parental -7, CHO-K1 Ca ag 2, CHO-K1 Ca antag -5, CHRM1 agonist -8 and M1 PAM -31.
Screening Nn1c(SCC(=O)NCC2CCCO2)nnc1-c1ccco1 (stereo unspecified) returned CHRM1 antagonist 11, M1 PAM parental 9, CHO-K1 Ca ag 0, CHO-K1 Ca antag -8, CHRM1 agonist -1 and M1 PAM -2.
For CCOc1cccc(CN2CCCC(CNC(=O)c3cccc(OC)c3OC)C2)c1 (stereo unspecified) the results were CHRM1 antagonist -1, M1 PAM parental 0, CHO-K1 Ca ag 0, CHO-K1 Ca antag -7, CHRM1 agonist -10 and M1 PAM -2.
Screening CCOc1cccc(C(=O)N2CCCCC2c2cccnc2)c1 (stereo unspecified) returned CHRM1 antagonist -7, M1 PAM parental 7, CHO-K1 Ca ag 0, CHO-K1 Ca antag 0, CHRM1 agonist -3 and M1 PAM 6.
For CCOC(=O)Cc1c(C)[nH]c(=S)[nH]c1=O the results were CHRM1 antagonist -13, M1 PAM parental 11, CHO-K1 Ca ag 0, CHO-K1 Ca antag -3, CHRM1 agonist -3 and M1 PAM 6.
Screening O=C(CSc1cc(Cl)ccc1Cl)NCC(=O)Nc1ccc(F)c(F)c1F returned CHRM1 antagonist -5, M1 PAM parental 9, CHO-K1 Ca ag 15*, CHO-K1 Ca antag 6, CHRM1 agonist 0 and M1 PAM 4.
Screening Cc1ccc(NC(=O)c2ccccc2NS(=O)(=O)c2ccc(F)cc2)cc1S(=O)(=O)N1CCCCC1 returned CHRM1 antagonist 13, M1 PAM parental -4, CHO-K1 Ca ag 12, CHO-K1 Ca antag 26*, CHRM1 agonist 1 and M1 PAM -6.
`C/C(=N\OCC(=O)OCC(=O)NC(=O)c1ccc(OC(F)F)cc1)c1ccc2c(c1)OCO2` gave CHRM1 antagonist 4, M1 PAM parental 13, CHO-K1 Ca ag 0, CHO-K1 Ca antag 2, CHRM1 agonist -4 and M1 PAM 4.
C[C@@H]1CCCCO[C@H](CN(C)S(=O)(=O)c2cn(C)cn2)[C@@H](C)CN([C@H](C)CO)C(=O)c2cc(NC(=O)c3ccncc3)ccc2O1 was read as CHRM1 antagonist -1, M1 PAM parental -3, CHO-K1 Ca ag 1, CHO-K1 Ca antag -4, CHRM1 agonist -4 and M1 PAM -3.
Screening O=C(Nc1cccc(CNCCc2c[nH]c3ccccc23)c1)c1ccccc1Cl returned CHRM1 antagonist -2, M1 PAM parental 4, CHO-K1 Ca ag 27*, CHO-K1 Ca antag 3, CHRM1 agonist -3 and M1 PAM 1.
CN(CC#CC(O)(c1ccccc1)c1ccccc1)C(C)(C)C was read as CHRM1 antagonist 100*, M1 PAM parental 9, CHO-K1 Ca ag 0, CHO-K1 Ca antag -5, CHRM1 agonist -9 and M1 PAM -25.
CCC(C)NC(=O)c1c(N)n(/N=C/c2ccccn2)c2nc3ccccc3nc12 (stereo unspecified) was read as CHRM1 antagonist 9, M1 PAM parental -6, CHO-K1 Ca ag 0, CHO-K1 Ca antag 17, CHRM1 agonist -5 and M1 PAM 2.
Screening CCN(CC(=O)Nc1ccc(NC(C)=O)cc1)C(=O)c1cc2c(s1)CCCCC2 returned CHRM1 antagonist -9, M1 PAM parental 2, CHO-K1 Ca ag 2, CHO-K1 Ca antag 0, CHRM1 agonist -3 and M1 PAM 8.
`COc1ccc(-c2csc(NC(=O)C3CCN(c4ncnc5sc(C)c(C)c45)CC3)n2)cc1OC` gave CHRM1 antagonist 46*, M1 PAM parental -18, CHO-K1 Ca ag 2, CHO-K1 Ca antag 21, CHRM1 agonist -3 and M1 PAM -12.
N#CC1(CCCN2CCCCC2)c2ccccc2CCc2ccccc21 was read as CHRM1 antagonist 68*, M1 PAM parental 16, CHO-K1 Ca ag 2, CHO-K1 Ca antag -14, CHRM1 agonist -5 and M1 PAM -25.
For COC12CC(=O)C(C(C)=O)=C(O)C1(C)c1c(O)c(C)c(O)c(C(C)=O)c1O2 (stereo unspecified) the results were CHRM1 antagonist 4, M1 PAM parental -21, CHO-K1 Ca ag 0, CHO-K1 Ca antag 15, CHRM1 agonist 10 and M1 PAM 15.
N#C/C(=C/c1ccc(N2CCCCC2)o1)C(=O)Nc1ccc(Cl)cc1 was read as CHRM1 antagonist 68*, M1 PAM parental -1, CHO-K1 Ca ag 79*, CHO-K1 Ca antag 36*, CHRM1 agonist 102* and M1 PAM -32.
`CC1(c2cccc(Br)c2)NC(=O)NC1=O` (stereo unspecified) gave CHRM1 antagonist -7, M1 PAM parental 13, CHO-K1 Ca ag 1, CHO-K1 Ca antag -13, CHRM1 agonist -4 and M1 PAM 6.
`O=C(CCc1c[nH]c2ccccc12)NC(Cc1c[nH]c2ccccc12)C(=O)O` (stereo unspecified) gave CHRM1 antagonist -12, M1 PAM parental 20, CHO-K1 Ca ag 0, CHO-K1 Ca antag -8, CHRM1 agonist -2 and M1 PAM 17.
`CN(CCc1ccccc1)C(=O)c1cccc(NC(=O)Cc2cccc(NC(=O)C3CCCN(C(=O)c4ccccc4)C3)c2)c1` (stereo unspecified) gave CHRM1 antagonist -6, M1 PAM parental 11, CHO-K1 Ca ag 0, CHO-K1 Ca antag -3, CHRM1 agonist -4 and M1 PAM 8.
For CCc1ccc(Nc2n[n+](-c3ccccc3)c(-c3ccc(OCc4ccccc4)cc3)s2)cc1 the results were CHRM1 antagonist 5, M1 PAM parental 30, CHO-K1 Ca ag 0, CHO-K1 Ca antag -10, CHRM1 agonist -6 and M1 PAM 0.
Screening CCC(C)C(NS(=O)(=O)c1ccc(C)cc1)C(=O)Oc1ccc2c3c(c(=O)oc2c1)CCC3 (stereo unspecified) returned CHRM1 antagonist -19, M1 PAM parental 49*, CHO-K1 Ca ag 4, CHO-K1 Ca antag -27, CHRM1 agonist -4 and M1 PAM -8.
For CCOC(=O)CC1(C)NC(C(=O)O)C(C)(C)S1 (stereo unspecified) the results were CHRM1 antagonist 6, M1 PAM parental 3, CHO-K1 Ca ag 0, CHO-K1 Ca antag -7, CHRM1 agonist -1 and M1 PAM -6.
O=C(Nc1cccnc1)c1cn(-c2ccccc2)nc1-c1cccs1 was read as CHRM1 antagonist 6, M1 PAM parental 5, CHO-K1 Ca ag 5, CHO-K1 Ca antag -5, CHRM1 agonist -1 and M1 PAM -9.

Source: PubChem (The Scripps Research Institute Molecular Screening Center)
